What all share (experiment): log2 ratio of Biotin-Ahx-Ub-VS probe labelling (fragment/DMSO); higher = less target engagement (more negative = stronger competition), active = hit call of the paper (q ≤ 0.05, log2 ratio ≤ -1)
Common to all, as to details: compound concentration: 200 uM; treatment time: 3 h

The target in one assay is T1, OTUD6B (UniProt Q8N6M0).
T1 sequence (whole entry): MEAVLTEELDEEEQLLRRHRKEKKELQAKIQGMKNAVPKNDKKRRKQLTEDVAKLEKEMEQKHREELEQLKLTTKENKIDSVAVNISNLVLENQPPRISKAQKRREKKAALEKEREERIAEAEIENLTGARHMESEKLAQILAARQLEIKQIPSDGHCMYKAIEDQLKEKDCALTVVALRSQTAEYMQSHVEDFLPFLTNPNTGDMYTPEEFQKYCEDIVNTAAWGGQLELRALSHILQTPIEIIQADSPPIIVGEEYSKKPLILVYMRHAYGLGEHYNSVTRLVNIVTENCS
Put shortly: (§1)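 Using Biotin-Ahx-Ub-VS at 0.5 µM final for 1 h, DUBs were labelled in HEK293T lysate (495 µg per sample) that had first been treated in triplicate with fragment at 200 µM or vehicle for 3 h. NeutrAvidin enrichment, LysC and trypsin digestion and diaPASEF LC-MS/MS followed. Spectronaut label-free quantities were global-median-normalised. Values are average log2 fragment/vehicle ratios by unpaired t-test, using proteins with ≥2 unique peptides.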

Another assay deals with T2, OTUD7B (UniProt Q6GQQ9).
T2 sequence (whole entry): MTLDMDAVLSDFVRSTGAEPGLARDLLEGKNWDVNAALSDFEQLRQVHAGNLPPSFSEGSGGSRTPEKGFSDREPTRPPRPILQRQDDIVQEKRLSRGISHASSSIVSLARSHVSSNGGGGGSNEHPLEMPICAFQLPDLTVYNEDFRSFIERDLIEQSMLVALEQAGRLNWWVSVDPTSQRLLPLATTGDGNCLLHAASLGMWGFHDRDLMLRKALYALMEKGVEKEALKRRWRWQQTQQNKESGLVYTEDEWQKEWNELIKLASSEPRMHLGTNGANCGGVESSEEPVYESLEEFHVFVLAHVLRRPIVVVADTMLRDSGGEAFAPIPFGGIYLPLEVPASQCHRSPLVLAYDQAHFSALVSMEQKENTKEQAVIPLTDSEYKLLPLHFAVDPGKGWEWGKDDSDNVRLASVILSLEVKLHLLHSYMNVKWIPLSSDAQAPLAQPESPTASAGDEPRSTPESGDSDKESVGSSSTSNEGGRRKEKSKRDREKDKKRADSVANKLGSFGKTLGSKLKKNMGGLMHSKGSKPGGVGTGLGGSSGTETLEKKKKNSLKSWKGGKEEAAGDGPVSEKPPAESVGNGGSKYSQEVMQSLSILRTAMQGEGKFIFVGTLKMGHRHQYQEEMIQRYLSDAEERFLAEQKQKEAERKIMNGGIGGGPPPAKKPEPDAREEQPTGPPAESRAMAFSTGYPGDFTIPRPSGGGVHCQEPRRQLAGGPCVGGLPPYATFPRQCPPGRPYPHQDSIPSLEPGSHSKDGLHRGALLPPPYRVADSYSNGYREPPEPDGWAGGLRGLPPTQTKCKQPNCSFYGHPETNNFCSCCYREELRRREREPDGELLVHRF
In outline:
as §1

For the next assay, the target named is PRPF8 (UniProt Q6P2Q9). In outline: as §1
A further assay addresses T3, PSMD7 (UniProt P51665).
T3 sequence (whole entry): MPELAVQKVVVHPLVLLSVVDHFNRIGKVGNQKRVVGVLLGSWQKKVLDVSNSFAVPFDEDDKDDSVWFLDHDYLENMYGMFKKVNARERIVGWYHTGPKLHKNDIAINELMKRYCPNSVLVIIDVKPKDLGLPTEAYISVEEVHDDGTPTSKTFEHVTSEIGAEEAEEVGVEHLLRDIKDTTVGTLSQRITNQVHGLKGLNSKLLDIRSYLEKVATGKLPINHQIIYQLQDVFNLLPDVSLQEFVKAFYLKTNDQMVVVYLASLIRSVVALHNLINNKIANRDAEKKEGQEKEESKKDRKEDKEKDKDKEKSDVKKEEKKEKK
Put shortly: as §1

A further assay deals with UCHL1 (UniProt P09936). Put shortly: as §1
In the next assay the target is T4, UCHL3 (UniProt P15374).
T4 sequence (whole entry): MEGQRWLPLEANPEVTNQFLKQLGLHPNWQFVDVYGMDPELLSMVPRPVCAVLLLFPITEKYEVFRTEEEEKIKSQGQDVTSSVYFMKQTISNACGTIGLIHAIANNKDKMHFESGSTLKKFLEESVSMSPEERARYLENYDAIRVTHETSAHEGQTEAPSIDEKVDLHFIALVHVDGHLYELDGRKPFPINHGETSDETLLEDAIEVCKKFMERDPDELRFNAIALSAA
Put shortly: as §1

In the next assay the target is T5, UCHL5 (UniProt Q9Y5K5).
T5 sequence (whole entry): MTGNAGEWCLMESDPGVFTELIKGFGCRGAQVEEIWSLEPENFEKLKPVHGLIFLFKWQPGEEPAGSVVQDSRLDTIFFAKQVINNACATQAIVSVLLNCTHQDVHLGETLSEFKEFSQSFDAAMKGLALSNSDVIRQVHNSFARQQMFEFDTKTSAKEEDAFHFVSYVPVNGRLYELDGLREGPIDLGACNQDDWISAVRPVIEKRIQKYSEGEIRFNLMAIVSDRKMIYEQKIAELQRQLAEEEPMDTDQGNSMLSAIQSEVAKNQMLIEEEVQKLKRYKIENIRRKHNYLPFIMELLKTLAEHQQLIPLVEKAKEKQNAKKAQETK
Put shortly:
as §1

In the next assay the target is USP10 (UniProt Q14694). In outline: as §1
In the next assay the target is T6, USP15 (UniProt Q9Y4E8).
T6 sequence (whole entry): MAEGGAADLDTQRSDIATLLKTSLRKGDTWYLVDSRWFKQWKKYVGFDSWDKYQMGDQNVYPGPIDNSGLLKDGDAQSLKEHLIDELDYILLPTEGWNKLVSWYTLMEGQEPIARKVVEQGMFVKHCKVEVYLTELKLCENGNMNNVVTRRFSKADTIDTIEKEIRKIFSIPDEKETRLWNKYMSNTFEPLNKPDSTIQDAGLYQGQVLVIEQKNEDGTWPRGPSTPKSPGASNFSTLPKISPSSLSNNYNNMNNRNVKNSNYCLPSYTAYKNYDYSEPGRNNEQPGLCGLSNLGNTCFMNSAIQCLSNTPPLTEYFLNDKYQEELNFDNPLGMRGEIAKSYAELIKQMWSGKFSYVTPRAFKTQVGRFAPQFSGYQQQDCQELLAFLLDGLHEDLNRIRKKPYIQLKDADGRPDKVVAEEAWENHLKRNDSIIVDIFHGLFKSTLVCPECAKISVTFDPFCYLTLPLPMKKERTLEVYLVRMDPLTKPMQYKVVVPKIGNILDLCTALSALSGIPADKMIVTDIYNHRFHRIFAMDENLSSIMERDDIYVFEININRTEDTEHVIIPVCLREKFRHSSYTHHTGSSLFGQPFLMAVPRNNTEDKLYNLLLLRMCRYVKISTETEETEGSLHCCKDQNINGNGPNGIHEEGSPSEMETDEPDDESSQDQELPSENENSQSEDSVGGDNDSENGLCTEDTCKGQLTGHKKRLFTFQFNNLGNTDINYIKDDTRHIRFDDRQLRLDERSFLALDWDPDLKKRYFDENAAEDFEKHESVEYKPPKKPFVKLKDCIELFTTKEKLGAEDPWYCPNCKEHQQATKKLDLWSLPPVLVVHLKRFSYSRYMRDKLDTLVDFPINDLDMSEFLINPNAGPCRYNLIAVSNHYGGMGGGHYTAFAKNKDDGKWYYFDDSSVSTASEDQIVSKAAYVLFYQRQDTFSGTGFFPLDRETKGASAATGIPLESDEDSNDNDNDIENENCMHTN
Put shortly:
as §1

A further assay addresses USP16 (UniProt Q9Y5T5). Put shortly: as §1

Data on one molecule can be found in the supplement of paper PMC11732987, “Enantioselective OTUD7B fragment discovery through chemoproteomics screening and high-throughput optimisation” (Communications Chemistry, 2025).

A number with no mark means an inactive call.

USP16, sequence (Q9Y5T5 whole entry, looked up): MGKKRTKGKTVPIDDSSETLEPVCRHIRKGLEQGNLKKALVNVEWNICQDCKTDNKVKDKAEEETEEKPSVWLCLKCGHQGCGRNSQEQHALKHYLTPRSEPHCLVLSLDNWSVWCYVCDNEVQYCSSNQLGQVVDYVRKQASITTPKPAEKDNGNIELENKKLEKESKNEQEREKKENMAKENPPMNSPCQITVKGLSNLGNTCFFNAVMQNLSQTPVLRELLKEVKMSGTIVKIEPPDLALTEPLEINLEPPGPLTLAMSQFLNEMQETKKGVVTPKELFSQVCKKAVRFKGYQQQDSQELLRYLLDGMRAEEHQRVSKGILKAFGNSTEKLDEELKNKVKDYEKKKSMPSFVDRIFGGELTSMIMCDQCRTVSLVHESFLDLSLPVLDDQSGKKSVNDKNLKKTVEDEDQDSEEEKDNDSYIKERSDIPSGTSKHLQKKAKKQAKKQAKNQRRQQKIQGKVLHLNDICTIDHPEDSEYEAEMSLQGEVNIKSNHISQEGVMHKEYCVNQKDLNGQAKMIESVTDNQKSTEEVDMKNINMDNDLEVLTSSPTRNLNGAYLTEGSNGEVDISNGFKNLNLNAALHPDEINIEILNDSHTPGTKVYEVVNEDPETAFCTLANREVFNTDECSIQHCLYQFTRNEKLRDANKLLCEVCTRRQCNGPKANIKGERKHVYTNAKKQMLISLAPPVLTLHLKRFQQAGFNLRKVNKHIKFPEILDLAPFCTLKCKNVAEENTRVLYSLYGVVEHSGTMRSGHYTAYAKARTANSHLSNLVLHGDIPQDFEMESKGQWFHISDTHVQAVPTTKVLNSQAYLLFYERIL
USP10, sequence (Q14694 whole entry): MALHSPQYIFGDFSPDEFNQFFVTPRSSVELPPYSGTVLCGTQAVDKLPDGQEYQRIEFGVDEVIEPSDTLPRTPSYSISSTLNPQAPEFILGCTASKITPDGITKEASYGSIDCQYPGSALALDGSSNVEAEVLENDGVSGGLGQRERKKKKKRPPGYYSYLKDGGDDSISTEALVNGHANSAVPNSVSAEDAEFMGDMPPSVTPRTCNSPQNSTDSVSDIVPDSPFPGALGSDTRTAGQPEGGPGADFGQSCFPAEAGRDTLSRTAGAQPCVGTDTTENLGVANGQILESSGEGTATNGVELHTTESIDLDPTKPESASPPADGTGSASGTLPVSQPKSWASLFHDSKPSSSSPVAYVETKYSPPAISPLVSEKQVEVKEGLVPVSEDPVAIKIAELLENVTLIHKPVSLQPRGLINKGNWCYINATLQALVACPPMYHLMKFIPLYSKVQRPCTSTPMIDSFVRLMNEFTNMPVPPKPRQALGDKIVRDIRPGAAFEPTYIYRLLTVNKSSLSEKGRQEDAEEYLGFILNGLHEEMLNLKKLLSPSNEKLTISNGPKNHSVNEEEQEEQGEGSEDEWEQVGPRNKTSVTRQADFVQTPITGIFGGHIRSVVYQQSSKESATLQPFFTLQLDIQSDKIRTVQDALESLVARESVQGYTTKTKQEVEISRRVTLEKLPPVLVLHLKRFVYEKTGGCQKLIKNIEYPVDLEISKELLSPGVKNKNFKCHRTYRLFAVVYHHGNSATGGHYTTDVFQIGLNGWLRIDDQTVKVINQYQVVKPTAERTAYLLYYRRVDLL
UCHL1, sequence (P09936 whole entry, looked up): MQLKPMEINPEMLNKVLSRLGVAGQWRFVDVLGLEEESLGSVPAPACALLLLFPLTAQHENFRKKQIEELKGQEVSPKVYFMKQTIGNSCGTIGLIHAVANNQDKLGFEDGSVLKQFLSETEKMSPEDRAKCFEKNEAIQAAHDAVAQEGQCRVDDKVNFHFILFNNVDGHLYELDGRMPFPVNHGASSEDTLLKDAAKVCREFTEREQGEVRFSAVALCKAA

Take `O=C(CCl)Nc1ccc(F)cc1F`: the “log2 ratio of Biotin-Ahx-Ub-VS probe labelling” value with OTUD6B is -0.161; in the assay with OTUD7B, -0.881; with PRPF8, -0.105; with PSMD7, -0.179; with UCHL1, -1.47 (active); in the assay with UCHL3, 0.078. Moreover, the “log2 ratio of Biotin-Ahx-Ub-VS probe labelling” value with UCHL5 was -0.242; with USP10, -0.129; with USP15 it was -0.34; with USP16, 0.0073.
